Screens from PubChem.
hcDAF12 agonist = activates DAF-12 receptor from parasite H. contortus | HEK293 hcDAF-12 lit1-tk-luc reporter, luminescence; 0% DMSO, 100% Δ7-dafachronic acid | AID 652067 | activation, % at 6.8 µM | hit rate 1.4% among 370,000;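 active means activation above the mean of all tested compounds plus 3 SD, cut at about 5.5% in these data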;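 further: 100% = response to 3 µM Δ7-dafachronic acid high control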
hgDAF-12 ag = hgDAF-12 agonism, primary luciferase screen. HEK293 GAL4-hgDAF12 UAS-luciferase reporter, agonist luminescence; normalized to butyrate control. activation, % at 6.8 µM. hit rate 1.8% among 370,000;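 active means activation above a cutoff set at the mean of all screened compounds plus 3 SD, cut at about 10% in these data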;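 further: 0% = DMSO wells and 100% = sodium butyrate wells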
DAX1 inh-1 = NR0B1 (DAX1) inhibition; inhibition, % at 6.75 µM; P51843; hit rate 0.99% among 340,000; HEK293 Gal4-DAX1 luciferase reporter, luminescence; AID 504766;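 active means inhibition above the mean over all tested compounds plus 3 SD, cut at about 4.2% in these data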;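 further: 0% = DAX1-transfected cells with DMSO and 100% = empty-vector control cells with DMSO; inhibition shows as a rise in luminescence from relieved DAX1 repression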
Target sequence (P51843 207-470 limits assumed): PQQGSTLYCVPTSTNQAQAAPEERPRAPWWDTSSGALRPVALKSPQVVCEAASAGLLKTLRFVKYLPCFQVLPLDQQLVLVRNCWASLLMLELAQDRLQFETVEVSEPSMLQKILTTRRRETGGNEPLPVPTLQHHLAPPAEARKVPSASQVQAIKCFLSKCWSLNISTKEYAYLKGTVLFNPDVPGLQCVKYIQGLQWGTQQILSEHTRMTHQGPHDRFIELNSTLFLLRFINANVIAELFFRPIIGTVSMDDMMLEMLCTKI
SMARCA2 act = increases SMARCA2 function in MMTV reporter cells; MG213 cells, MMTV-luciferase reporter, dexamethasone, overnight; hit rate 1% among 370,000; AID 652017; activation, % at 9.1 µM; in the data active means activation above about 7.8%;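 further: 0% = vehicle wells and 100% = reference activator wells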
ssDAF-12 act = activators of S. stercoralis DAF-12 nuclear receptor | HEK293 ssDAF-12/GRIP1 lit1-tk-luc reporter, luminescence; % of 3 µM dafachronic acid response | activation, % at 6.8 µM | AID 652126 | hit rate 1% among 370,000;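 active means activation above the mean over all tested compounds plus 3 SD, cut at about 0.9% in these data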;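 further: 0% = DMSO-only wells and 100% = 3 µM delta7-dafachronic acid wells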
DAX1 inh-2 = blocks DAX1 repression of SF-1 activated StAR promoter | HEK293T StAR-luciferase reporter, SF-1/DAX-1 repression relief | inhibition, % at 6.8 µM | hit rate 1.1% among 370,000 | AID 652010;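 active means inhibition above the mean over all tested compounds plus 3 SD, cut at about 3.6% in these data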;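 further: 0% = DAX-1 cells with DMSO and 100% = cells lacking DAX-1 with DMSO; higher inhibition means more luminescence from relief of DAX-1 repression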
DAX1 conf = confirmation of human DAX1 (NR0B1) inhibitors; shares compounds with DAX1 inh-2; HEK293T StAR-promoter luciferase reporter, SF-1/DAX-1 repression; inhibition, % at 6.8 µM; hit rate 87% among 2,400; AID 652134;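 active means inhibition above the average of every tested compound plus 3 SD, cut at about 3.8% in these data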;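 further: 0% = DAX-1 cells with DMSO and 100% = no DAX-1 control cells with DMSO; active compounds raise luminescence by relieving repression of the StAR reporter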
Target sequence (P51843 whole entry, looked up): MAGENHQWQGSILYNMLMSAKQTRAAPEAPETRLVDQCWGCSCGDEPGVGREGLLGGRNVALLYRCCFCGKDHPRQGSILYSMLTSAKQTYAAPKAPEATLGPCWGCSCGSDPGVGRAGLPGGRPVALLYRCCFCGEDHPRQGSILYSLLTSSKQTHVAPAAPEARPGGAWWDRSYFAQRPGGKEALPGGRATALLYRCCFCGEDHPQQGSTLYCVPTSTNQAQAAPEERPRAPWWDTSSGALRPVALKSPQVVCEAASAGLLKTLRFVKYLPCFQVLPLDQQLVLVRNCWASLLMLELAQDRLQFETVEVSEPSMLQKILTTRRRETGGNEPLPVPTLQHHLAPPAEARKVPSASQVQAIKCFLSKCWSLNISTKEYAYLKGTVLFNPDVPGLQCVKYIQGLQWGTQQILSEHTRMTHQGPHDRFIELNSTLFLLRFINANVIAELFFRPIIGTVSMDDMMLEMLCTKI
SF1 mutant ctr = counter-screen for DAX1 inhibitors: nonselective inhibitors with SF-1 AF2 mutant. shares compounds with DAX1 inh-2. HEK293 StAR-luciferase, luminescence. inhibition, % at 6.8 µM. hit rate 78% among 2,400. AID 652136;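 active means inhibition above the mean of all tested compounds plus 3 SD, cut at about 3% in these data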;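 further: 0% = DAX-1 transfected cells with DMSO and 100% = cells without DAX-1 with DMSO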
* = called active by the depositor; · = no result shown. This is a sample that favours compounds with a hit; in the whole collection about 4.8% have one here.

SMILES | hcDAF12 agonist | hgDAF-12 ag | DAX1 inh-1 | SMARCA2 act | ssDAF-12 act | DAX1 inh-2 | DAX1 conf | SF1 mutant ctr
COc1ccc(/C(N)=N/OC(=O)c2cccs2)cc1OC | 0 | 8 | 3 | 6 | -1 | 8.3* | 6.2* | 6.1*
CCN(CC(=O)Nc1ccc2c(c1)OCCO2)C(=O)c1ccc(C(F)(F)F)cc1 | 3 | 7 | 1 | 2 | -1 | 5.2* | 5.9* | 3.0*
COc1ccc(-c2coc3cc(OC4OC(CO)C(O)C(O)C4O)cc(O)c3c2=O)cc1 (configuration not stated) | 5 | 11* | 2 | 4 | 0 | 11* | 11* | 5.7*
CCOC(=O)c1sc(Nc2ccccc2Cl)nc1C | 0 | 8 | 0 | 3 | -1 | 2 | · | ·
Cc1cccc(-c2noc(CCC(=O)N3CCN(c4cc(C)ccc4C)CC3)n2)c1 | 2 | 10 | 3 | 3 | 0 | 6.3* | 6.0* | 3.9*
CCCC(=O)N1CCCC(c2nc(-c3cccc(OC)c3)no2)C1 (configuration not stated) | 4 | 12* | 4.7* | 4 | -1 | 4.6* | 12* | 5.7*
C/C(CC(=O)Nc1cccc(Cl)c1C)=N\NC(=O)C(=O)NCC(C)C | 0 | 2 | -1 | -1 | 0 | 0 | · | ·
Cc1cc(C)c2[nH]c(O)c(N=Nc3ccc(C(=O)O)cc3)c2c1 | 2 | 2 | -1 | 2 | 0 | 0 | · | ·
COc1ccc(-c2coc3cc(O)ccc3c2=O)cc1 | 5 | 8 | 2 | 3 | 0 | 4.9* | 11* | 5.1*
O=C(COC(=O)c1ccc(O)cc1O)c1ccc(Cl)cc1 | 2 | 6 | 1 | 3 | -1 | 5.8* | 5.4* | 3
O=[N+]([O-])c1ccccc1S(=O)(=O)Nc1cccc(-c2ccc(N3CCOCC3)nn2)c1 | 1 | 5 | 1 | 2 | 0 | 5.2* | 7.0* | 5.2*
O=C(COC(=O)c1ccc([N+](=O)[O-])s1)NCc1ccccc1 | 1 | -3 | 2 | 3 | -1 | 0 | · | ·
COc1ccccc1CN1CCC(CNS(=O)(=O)c2cc(-c3onc(C)c3C)ccc2OC)CC1 | -2 | -2 | 1 | 2 | -2 | 4.6* | 3 | 3.1*
CN1CCN(C(=O)c2ccc3c(Cl)c4c(nc3c2)CCCC4)CC1 | 0 | 1 | 0 | 0 | -1 | 5.8* | 4.8* | 2
CCOC(=O)c1ccc(NC(=O)C2CC2)cc1 | -1 | 1 | 0 | 3 | -1 | 1 | · | ·
O=C(O)Cc1csc(NC(=O)c2ccco2)n1 | -1 | 2 | 0 | 0 | 0 | -1 | · | ·
Cc1ccc(NC(=O)c2cncc(Br)c2)nc1 | 2 | 8 | 2 | 3 | -1 | 4.5* | 5.8* | 6.3*
Cc1cc(NC(=O)COC(=O)c2ccccc2Cl)no1 | -2 | -1 | 0 | -2 | -1 | -1 | · | ·
COc1ccc([C@H]2C=C(C(=O)O)O[C@@H](OCc3ccc(CO)cc3)C2)cc1 | 4 | 4 | 0 | 1 | -1 | 0 | · | ·
CC(=O)Nc1ccc(NC(=O)CSc2nc3ccccc3o2)cc1 | 0 | 7 | 0 | 3 | 0 | 0 | · | ·
COc1c(C=O)c2c(c(OC)c1OC)-c1ccc(OC)c(=O)cc1C(NC(C)=O)CC2 (configuration not stated) | 2 | -4 | -1 | 2 | 0 | 5.1* | 21* | -8
CN(CC(=O)Nc1ccccc1Br)C(=O)c1cc(Cl)nc2ccccc12 | 1 | -2 | 0 | -2 | -1 | -2 | · | ·
COC(=O)[C@H]1C[C@@]2(O)CN(S(=O)(=O)c3ccc(C)cc3)C[C@@]2(OC(=O)NCc2ccc(OC)c(OC)c2)C[C@H]1C(=O)OC | -1 | 1 | 1 | -3 | -1 | 5.5* | 1 | 0
C/C(=N\NC(=O)CN1CCN(S(=O)(=O)c2ccc(C)cc2)CC1)c1cccnc1 | 1 | -1 | -1 | 2 | -1 | 0 | · | ·
COC(=O)c1ccc2nc(-c3ccccc3)c(Cc3ccccc3OC)n2c1 | 2 | 2 | · | -2 | 1 | 4.8* | 2 | 2
SMILES | hcDAF12 agonist | hgDAF-12 ag | DAX1 inh-1 | SMARCA2 act | ssDAF-12 act | DAX1 inh-2 | DAX1 conf | SF1 mutant ctr
O=[N+]([O-])c1ccc(COn2nnc3ccccc32)cc1 | 0 | 2 | 1 | 1 | -1 | -1 | · | ·
O=C(COC(=O)/C=C/c1ccc(Cl)cc1)NC1CCCCCC1 | -2 | 0 | 0 | -3 | -1 | 4.8* | 3 | 1
CCN(CC)CC(=O)NN(Cc1ccccc1)c1ccccc1 | -1 | 0 | 1 | 1 | -2 | 1 | · | ·
COc1cc2c(c(OC)c1OC)-c1ccc(OC)c(=O)cc1C(NC(=O)c1ccccc1)CC2 (configuration not stated) | 1 | -5 | 1 | -1 | -1 | 4.7* | 16* | -6
CNS(=O)(=O)c1cc(C(=O)OCC(=O)NC2CCCc3ccccc32)ccc1Cl (configuration not stated) | -1 | -1 | 0 | -2 | 0 | 0 | · | ·
O=C(O)c1ccccc1C(=O)OC1CCCC2CCCC21 (configuration not stated) | 0 | 0 | 1 | 2 | -1 | -1 | · | ·
Cc1cc(C)cc(C(=O)Nc2ccc(N3CCCC3)cc2)c1 | 3 | 12* | 1 | 1 | 0 | 4.5* | 13* | 5.8*
COc1ccc(C=O)cc1CN1C(=O)c2ccccc2C1=O | -2 | -2 | 3 | -1 | -1 | 0 | · | ·
Cc1ccc(C2C(=O)N(C3CCCC3)CC(=O)N2C2CCCCC2)cc1 (configuration not stated) | -1 | -2 | 0 | -1 | -1 | -1 | · | ·
Nc1ccc(Oc2ccc3nc(-c4ccccc4)c(-c4ccccc4)nc3c2)cc1 | 0 | 2 | -1 | 0 | -1 | -1 | · | ·
C=CCc1cc(/C=N/n2cnnc2)cc(OCC)c1O | 0 | 1 | 1 | -3 | -1 | 0 | · | ·
CN1CCN(C(=O)c2cc(COc3ccccc3)on2)[C@@H](c2ccccc2)C1 | 4 | 11* | 1 | 6 | 1.1* | 5.8* | 6.0* | 2
Cc1cc2nc(CCN(C(=S)NCC3CCCO3)C3CCCC3)[nH]c2cc1C (configuration not stated) | -1 | -2 | 0 | 0 | -1 | 0 | · | ·
COc1ccc2oc(C(=O)Nc3ccc(C)cn3)c(C)c2c1 | 4 | 11* | 3 | 3 | 0 | 5.0* | 10* | 6.6*
CCc1nnc(NC(=O)C2COc3ccccc3O2)s1 (configuration not stated) | 2 | 8 | 2 | 2 | 0 | 4.5* | 6.3* | 4.0*
Cc1cccc(NC(=O)CSc2nnc(NC(=O)C3CCC3)s2)c1 | -3 | -2 | 0 | -1 | -2 | 0 | · | ·
O=C(CCN1C(=O)c2ccccc2C1=O)Nc1ccc(-c2nc3ccccc3s2)cc1 | 2 | 3 | 1 | 6 | -1 | 2 | · | ·
CC1CCCN(C(=O)c2cc3c(=O)n4ccccc4nc3s2)C1 (configuration not stated) | 5 | 7 | 1 | 3 | 0 | 1 | · | ·
